Laboratory results taken from PubChem BioAssay.

Assay: modulators of CIT2-GFP expression in yeast, confirmation, S. cerevisiae, GFP fusion, cherry picks, mother/daughter gates (AID 2274)
Conditions: S. cerevisiae CIT2-GFP strain, flow cytometry, 3 h; measured here: daughter cell gate; at 10 µM; stronger effect = higher value

Row | SMILES | GFP response, % of DMSO
1 | O=C(c1ccccc1F)N1CCN(c2ccccc2)CC1 | 101%
2 | O=C(C1CCN(Cc2nc(Cc3cccc(F)c3)no2)CC1)N1CCOCC1 | 99.7%
3 | COC(=O)c1ccc(/C=N\NC(=O)c2ccc(C)cc2Cl)cc1 | 105%
4 | CCNC(=O)c1ccccc1-c1nc(-c2ccccc2Cl)no1 | 99.3%
5 | O=C(OCC(=O)N1CCN(C(=O)c2ccco2)CC1)c1cc(-c2ccc(Cl)c(Cl)c2Cl)nc2ccccc12 | 105%
6 | c1ccc(CSc2ccc(-c3ccccn3)nn2)cc1 | 97.4%
7 | N#C/C(=C\c1c(N2CCCCCC2)nc2ccccn2c1=O)C(=O)NCc1ccco1 | 99.1%
8 | Cc1ccc(Nc2c(-c3ccccn3)nc3ccc(C)cn23)cc1 | 121%
9 | Cc1ccc(-c2csc3ncn(Cc4ccc(C(=O)O)cc4)c(=O)c23)cc1C | 105%
10 | CCOC(=O)c1ccc(NC(=O)CCc2nc(-c3ccc(Cl)cc3)no2)cc1 | 105%
11 | O=C(Nc1cc(Sc2ccccn2)cc([N+](=O)[O-])c1)c1ccc([N+](=O)[O-])cc1 | 106%
12 | O=C1c2ccccc2C(=O)N1OS(=O)(=O)c1ccc(F)cc1 | 103%
13 | Cc1ccc(N2CCN(C(=O)c3ccccc3Br)CC2)c(C)c1 | 97.2%
14 | CCCc1[nH]nc2c1C1(C(=O)N(C(C)C)c3ccccc31)C(C#N)=C(N)O2 (configuration not stated) | 101%
15 | O=C1c2cccc3c([N+](=O)[O-])ccc(c23)C(=O)N1O | 247%
16 | COC(=O)Cn1nc(-c2ccccc2)c2cc(Cl)ccc21 | 116%
17 | O=C1C(Cl)=C(NCCc2ccccc2)C(=O)N1CCc1ccccc1 | 106%
18 | O=c1c(-c2ccc(Cl)cc2)[n+]([O-])c2ccccc2n1O | 90.9%
19 | CCc1ccccc1OCc1nnc(N)s1 | 101%
20 | Cc1ccc(/C=C2/SC(=S)N(C3CCCCC3)C2=O)o1 | 101%
21 | O=C(Cn1cc(/C=C\[N+](=O)[O-])c2ccccc21)Nc1ccccc1 | 101%
22 | Cc1nnc(NC(=O)c2ccc(S(=O)(=O)N3CCCCCC3)cc2)o1 | 103%

Same assay, conditions: S. cerevisiae CIT2-GFP strain, flow cytometry, 3 h; measured here: mother cell gate; at 10 µM; stronger effect = higher value

Row | SMILES | GFP response, % of DMSO
23 | O=C(COC(=O)c1n[nH]c2ccccc12)c1cccc(Br)c1 | 100%
24 | Cc1c(C(=O)Nc2ccccc2)cnn1-c1ccccc1 | 103%
25 | Oc1c(CN2CCN(c3ccccc3)CC2)cc(Br)c2cccnc12 | 93.8%
26 | NC(=O)c1ccccc1-c1nc(-c2ccccc2)no1 | 104%
27 | CC(C(=O)O)n1nc(-c2ccccc2)c2ccccc21 (configuration not stated) | 101%
28 | COc1cc(/C=C2/N=C(c3ccccc3)OC2=O)c(F)cc1OCc1ccccc1 | 106%
29 | COc1ccc(-c2nn(-c3ccccc3)cc2C(=O)NC(=S)NNC(=O)c2ccncc2)cc1 | 104%
30 | CCOC(=O)Cc1csc(NC(=O)CCCCCN2C(=O)c3cccc4cccc(c34)C2=O)n1 | 101%
31 | COC(=O)c1ccc(/C=C/C(=O)c2cccc(OC)c2)cc1 | 102%
32 | Cc1[nH][nH]c(=O)c1C(c1ccc(N(C)C)c(Br)c1)c1c(C)[nH][nH]c1=O | 94.5%
33 | Cc1ccc(CCN2CC(C(=O)NCCCN(C)Cc3ccccc3)CC2=O)cc1 (configuration not stated) | 96%
34 | COc1ccc(NC(=O)C2CCN(S(=O)(=O)c3ccc(OC)c(OC)c3)CC2)c(OC)c1 | 105%
35 | CN1CCc2c(sc3c2C(=O)NC(c2ccc4c(c2)OCO4)N3)C1 (configuration not stated) | 99.1%
36 | Nc1cccnc1S(=O)(=O)c1ccccc1 | 97.7%
37 | N#Cc1ccccc1Cn1cc(/C=C/[N+](=O)[O-])c2ccccc21 | 91.8%
38 | CN(c1ccccc1)S(=O)(=O)c1ccc(C(=O)Nc2nnc(-c3ccc(F)cc3)o2)cc1 | 128%
39 | Cc1ccc(C)c(N2CCN(C(=O)c3ccccc3Br)CC2)c1 | 105%
40 | CCOC(=O)C(=CNNc1cccc(Cl)c1)C(=O)OCC | 104%
41 | O=C(c1ccccc1F)N1CCN(c2ccccc2)CC1 | 98.5%
42 | O=C(C1CCN(Cc2nc(Cc3cccc(F)c3)no2)CC1)N1CCOCC1 | 102%

Row | SMILES | GFP response, % of DMSO
43 | COC(=O)c1ccc(/C=N\NC(=O)c2ccc(C)cc2Cl)cc1 | 99.7%
44 | CCNC(=O)c1ccccc1-c1nc(-c2ccccc2Cl)no1 | 97.1%
45 | O=C(OCC(=O)N1CCN(C(=O)c2ccco2)CC1)c1cc(-c2ccc(Cl)c(Cl)c2Cl)nc2ccccc12 | 107%
46 | c1ccc(CSc2ccc(-c3ccccn3)nn2)cc1 | 93.2%
47 | N#C/C(=C\c1c(N2CCCCCC2)nc2ccccn2c1=O)C(=O)NCc1ccco1 | 96.1%
48 | Cc1ccc(Nc2c(-c3ccccn3)nc3ccc(C)cn23)cc1 | 93.3%
49 | Cc1ccc(-c2csc3ncn(Cc4ccc(C(=O)O)cc4)c(=O)c23)cc1C | 107%
50 | CCOC(=O)c1ccc(NC(=O)CCc2nc(-c3ccc(Cl)cc3)no2)cc1 | 104%
51 | O=C(Nc1cc(Sc2ccccn2)cc([N+](=O)[O-])c1)c1ccc([N+](=O)[O-])cc1 | 106%
52 | O=C1c2ccccc2C(=O)N1OS(=O)(=O)c1ccc(F)cc1 | 99.7%
53 | Cc1ccc(N2CCN(C(=O)c3ccccc3Br)CC2)c(C)c1 | 96.1%
54 | CCCc1[nH]nc2c1C1(C(=O)N(C(C)C)c3ccccc31)C(C#N)=C(N)O2 (configuration not stated) | 99.3%
55 | O=C1c2cccc3c([N+](=O)[O-])ccc(c23)C(=O)N1O | 223%
56 | COC(=O)Cn1nc(-c2ccccc2)c2cc(Cl)ccc21 | 112%
57 | O=C1C(Cl)=C(NCCc2ccccc2)C(=O)N1CCc1ccccc1 | 106%
58 | O=c1c(-c2ccc(Cl)cc2)[n+]([O-])c2ccccc2n1O | 91%
59 | CCc1ccccc1OCc1nnc(N)s1 | 99.3%
60 | Cc1ccc(/C=C2/SC(=S)N(C3CCCCC3)C2=O)o1 | 89.5%
61 | O=C(Cn1cc(/C=C\[N+](=O)[O-])c2ccccc21)Nc1ccccc1 | 99.7%
62 | Cc1nnc(NC(=O)c2ccc(S(=O)(=O)N3CCCCCC3)cc2)o1 | 96.8%
